Source: PubChem (several laboratories)
Most compounds without a hit are left out; they make up all but 3.7% or so of the library.
UGM FP inh: inhibitors of M. tuberculosis UDP-galactopyranose mutase; P9WIQ1; inhibition, % at 10 µM; purified UGM, fluorescence polarization probe displacement; 320,000 tested, 0.06% active; AID 504406; in the data active means inhibition above about 10%, passing the limit was not always enough
Target sequence (P9WIQ1 whole entry, looked up): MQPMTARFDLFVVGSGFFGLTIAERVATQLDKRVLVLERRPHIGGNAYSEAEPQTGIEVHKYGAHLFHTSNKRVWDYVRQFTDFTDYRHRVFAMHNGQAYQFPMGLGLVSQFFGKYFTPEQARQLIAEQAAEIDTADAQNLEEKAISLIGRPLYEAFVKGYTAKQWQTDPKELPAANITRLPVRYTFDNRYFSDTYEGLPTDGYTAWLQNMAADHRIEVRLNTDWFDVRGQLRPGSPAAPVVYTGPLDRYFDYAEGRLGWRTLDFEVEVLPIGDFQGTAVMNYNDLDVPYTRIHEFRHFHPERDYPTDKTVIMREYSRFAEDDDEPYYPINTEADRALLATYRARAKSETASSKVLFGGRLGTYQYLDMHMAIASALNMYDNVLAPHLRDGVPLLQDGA
Rv3671c inh: Rv3671c (M. tuberculosis) protease inhibition. P9WHR9. inhibition, % at 5.96 µM. 320,000 tested, 0.048% active. AID 2606; in the data active means inhibition above about 38%;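 further: extracellular domain of Rv3671c used as enzyme; 0% = enzyme with DMSO and 100% = no enzyme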
FBA Mtb inh: Mtb fructose-bisphosphate aldolase inhibition; 360,000 tested, 2.3% active; purified M. tuberculosis FBA, fluorescence read-out; AID 588726; inhibition, % at 1 µM; P9WQA3;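 further: 0% = vehicle and 100% = reference inhibitor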
Mtb bLac sens: beta-lactam sensitization of Mtb H37Rv. M. tuberculosis H37Rv growth with meropenem, percent inhibition. inhibition, % at 25 µM. 330,000 tested, 0.27% active. AID 434955; call rule not given here;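 further: growth measured after seven days incubation then overnight dye step; 0% = bacteria only wells and 100% = bacteria with antibiotic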
GDH-TPI counter-1: counter-screen for M. tuberculosis FBA inhibitors: GDH-TPI coupled enzymes. GDH-TPI coupled enzyme counterscreen, NADH absorbance. 360,000 tested, 1.2% active. inhibition, % at 4.8 µM; in the data active means inhibition above about 30%;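 further: 0% = DMSO wells and 100% = wells lacking the enzyme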
FadD28 FP inh: blocks FadD28 binding to the bisubstrate probe; fluorescence polarization; inhibition, % at 12.5 µM; 360,000 tested, 0.22% active; in the data active means inhibition above about 8.5%, passing the limit was not always enough
Mtb FBA confirm: Mtb FBA inhibition, confirmed; shares compounds with FBA Mtb inh; purified M. tuberculosis FBA, fluorescence read-out; inhibition, % at 1 µM; 5,600 tested, 78% active; AID 651616;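 further: 0% = vehicle wells and 100% = reference inhibitor wells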
GDH-TPI counter-2: GDH-TPI inhibition counter-screen for FBA inhibitors; 5,600 tested, 81% active; AID 652141; GDH-TPI coupled enzyme counterscreen, fluorescence; shares compounds with FBA Mtb inh; inhibition, % at 1 µM; in the data active means inhibition above about 10%
GDH-TPI dose: inhibits GDH-TPI coupling enzymes in dose response. shares compounds with FBA Mtb inh. GDH-TPI coupled enzyme assay, fluorescence, artifact counterscreen. IC50, µM. 170 tested, 79% active. AID 652145; call rule not given here
Numbers without * were called inactive; . = no result given; + = active, no number. Unless noted, no stated cut-off is given here; in the data, active means inhibition above about 27%; inactive means the rest.

SMILES	UGM FP inh	Rv3671c inh	FBA Mtb inh	Mtb bLac sens	GDH-TPI counter-1	FadD28 FP inh	Mtb FBA confirm	GDH-TPI counter-2	others
COc1ccc(OC)c(S(=O)(=O)CC(=O)c2cc3ccc(OC)cc3oc2=O)c1	0	-2	3	5	8	0	.	.
O=C(CCN1C(=O)NC2(CCCC2)C1=O)Nc1ccc(Sc2ccc(Br)cc2)cc1	.	.	-3	.	0	-3	.	.
C=CCS(=O)(=O)N1CCCC(N2CCN(c3ccccc3OC)CC2)C1 (stereo unspecified)	1	2	2	3	-3	-1	.	.
CCOC(=O)C1(C(=O)OCC)CCN(S(=O)(=O)c2ccccc2)CC1	.	.	2	.	-10	-4	.	.
CCSc1nnc(-c2ccc(S(=O)(=O)N3CCCC3)cc2)n1C	-2	-1	33*	3	3	-1	-2	-8
N#C/C(=C\c1cccc(Cl)c1)c1n[nH]c(Cn2cncn2)n1	2	2	39*	26	5	-1	57*	43*
S=c1[nH]c(-c2ccccc2)cn1/N=C/c1ccncc1	1	-12	35*	-7	4	1	49*	42*
COC(=O)[C@@H](Cc1ccccc1)NC(=O)/C=C/[C@H]1O[C@@H](n2cnc3c(NC(=O)c4ccccc4)ncnc32)[C@H](O)[C@@H]1O	.	.	1	.	.	0	.	.
CCCN1C(=O)c2ccccc2NC1c1cc(OC)c(OC)c(OC)c1 (stereo unspecified)	0	0	71*	-8	2	-4	137*	114*
Cc1ccc(C(O)c2ncc(-c3cccc(C(F)(F)F)c3)[nH]2)cc1 (stereo unspecified)	.	.	1	.	5	-2	.	.
NC(=O)c1ccccc1NCC(=O)c1ccc(F)cc1	1	-11	31*	-2	-4	-3	103*	87*
Cc1cc(F)ccc1C(O)c1ncc(-c2cccc(OCc3ccccc3)c2)[nH]1 (stereo unspecified)	.	.	-2	.	-8	-5	.	.
CCOC(=O)c1ccc(N2C=C(C(=O)OC)C(c3cccc(O)c3)C(C(=O)OC)=C2)cc1	1	-3	111*	-6	7	-1	97*	81*
O=S(=O)(c1ccccc1)c1nc(-c2ccco2)oc1NCCCN1CCOCC1	-1	5	1	-3	4	-2	.	.
CC1=CC(c2ccccc2)n2nc(N)nc2N1 (stereo unspecified)	1	-6	53*	-7	6	-3	40*	37*
Brc1c(CSc2nc3ccccc3s2)nc2ncccn12	0	-1	28*	2	-3	-5	108*	82*
Cn1c(=O)c2cc(NC(=S)NC3CC3)ccc2n1C/C=C/c1ccccc1	.	.	34*	.	7	1	70*	54*
Cc1ccc2nc3[nH]c(=O)[nH]c(=O)c3c(N)c2c1	.	.	105*	.	6	-3	-9	-5
COC(=O)c1c(-c2ccc(N(C)C)cc2)sc2ccc(OC)cc12	-2	4	89*	8	9	-2	+	158*
COc1cccc(C2c3cc4c(cc3OC(C)(N3CCCC3)C2C)OCO4)c1O (stereo unspecified)	.	.	4	.	5	1	.	.
COC(=O)Nc1nnc(-c2ccncc2)s1	-1	-3	108*	-3	19	0	59*	56*
O=C(O)CCC(=O)Nc1nc2nc(-c3ccccc3)cc(-c3ccccc3)n2n1	4	-9	98*	-21	36*	-5	85*	98*
CCC1Cc2c(nc(N)c3c(N)nc(N4CCCCC4)c(C#N)c23)O1 (stereo unspecified)	-1	12	42*	11	4	3	121*	110*
O=C(Nc1ccc(C(=O)O)cc1)Nc1ccc([N+](=O)[O-])cc1	-1	-1	1	8	22	0	.	.
